# Measured values taken from the supplement of paper PMC11732987, “Enantioselective OTUD7B fragment discovery through chemoproteomics screening and high-throughput optimisation” (Communications Chemistry, 2025).
# Unmarked numbers belong to inactive results.
# Columns and labels:
# Test in all cases: log2 ratio of Biotin-Ahx-Ub-VS probe labelling (fragment/DMSO); higher = less target engagement (more negative = stronger competition), active = hit call of the paper (q ≤ 0.05, log2 ratio ≤ -1)
# Conditions in all cases: compound concentration: 200 uM; treatment time: 3 h
# [1] = biological target: T1, ALG13 (UniProt Q9NP73)
# T1 sequence (whole entry): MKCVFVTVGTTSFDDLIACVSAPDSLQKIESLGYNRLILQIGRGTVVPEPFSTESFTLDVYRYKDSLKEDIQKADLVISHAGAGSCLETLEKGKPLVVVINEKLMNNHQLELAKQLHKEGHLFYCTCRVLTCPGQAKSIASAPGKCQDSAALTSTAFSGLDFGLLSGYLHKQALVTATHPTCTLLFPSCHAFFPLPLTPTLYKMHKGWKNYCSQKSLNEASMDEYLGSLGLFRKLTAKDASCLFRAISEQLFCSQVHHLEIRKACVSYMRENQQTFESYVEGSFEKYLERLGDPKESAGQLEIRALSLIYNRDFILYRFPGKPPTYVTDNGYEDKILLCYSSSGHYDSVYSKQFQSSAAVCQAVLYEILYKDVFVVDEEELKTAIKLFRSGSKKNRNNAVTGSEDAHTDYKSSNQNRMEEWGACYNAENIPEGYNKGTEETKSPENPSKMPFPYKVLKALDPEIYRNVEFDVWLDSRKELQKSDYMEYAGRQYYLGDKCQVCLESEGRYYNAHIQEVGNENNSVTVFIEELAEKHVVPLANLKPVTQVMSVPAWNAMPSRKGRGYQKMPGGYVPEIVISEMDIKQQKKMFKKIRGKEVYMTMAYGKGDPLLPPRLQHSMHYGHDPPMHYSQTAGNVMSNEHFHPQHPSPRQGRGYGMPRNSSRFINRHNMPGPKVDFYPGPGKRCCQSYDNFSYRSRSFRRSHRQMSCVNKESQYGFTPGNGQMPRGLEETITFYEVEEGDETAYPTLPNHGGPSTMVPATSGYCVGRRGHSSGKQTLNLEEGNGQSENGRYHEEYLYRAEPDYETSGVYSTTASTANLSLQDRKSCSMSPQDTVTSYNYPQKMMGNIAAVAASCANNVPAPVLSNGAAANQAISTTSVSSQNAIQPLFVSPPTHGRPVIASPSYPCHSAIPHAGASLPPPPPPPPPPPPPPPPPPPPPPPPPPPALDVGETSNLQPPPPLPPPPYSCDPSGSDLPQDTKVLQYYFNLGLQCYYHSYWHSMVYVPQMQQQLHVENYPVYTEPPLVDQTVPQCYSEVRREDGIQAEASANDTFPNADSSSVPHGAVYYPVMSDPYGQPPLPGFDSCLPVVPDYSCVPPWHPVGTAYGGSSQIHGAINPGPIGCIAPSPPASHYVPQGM
# In short: (§1)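 HEK293T lysate (495 µg per sample, in Tris/CHAPS/IGEPAL buffer with protease inhibitors) was exposed in triplicate for 3 h to fragment at 200 µM or to vehicle, then to Biotin-Ahx-Ub-VS at 0.5 µM final for 1 h. Labelled DUBs were enriched on NeutrAvidin, digested with LysC and trypsin, and analysed by diaPASEF LC-MS/MS. Spectronaut label-free quantities were normalised to the global median, and values are average log2 ratios of fragment over vehicle from an unpaired t-test. Only proteins with ≥2 unique peptides were used.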
# [2] = biological target: ATXN3 (UniProt P54252)
# ATXN3, sequence (P54252 whole entry): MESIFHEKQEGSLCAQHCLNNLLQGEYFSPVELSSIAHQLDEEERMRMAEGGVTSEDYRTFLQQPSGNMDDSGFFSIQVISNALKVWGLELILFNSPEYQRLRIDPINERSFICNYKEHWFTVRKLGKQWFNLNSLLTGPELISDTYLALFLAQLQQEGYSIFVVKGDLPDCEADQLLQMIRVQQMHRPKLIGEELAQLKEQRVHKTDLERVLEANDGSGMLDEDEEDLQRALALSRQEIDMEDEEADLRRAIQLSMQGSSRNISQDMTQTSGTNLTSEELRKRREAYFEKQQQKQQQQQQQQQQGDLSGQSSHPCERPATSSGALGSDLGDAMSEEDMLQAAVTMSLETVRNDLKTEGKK
# In short: as §1
# [3] = biological target: T2, BAP1 (UniProt Q92560)
# T2 sequence (whole entry): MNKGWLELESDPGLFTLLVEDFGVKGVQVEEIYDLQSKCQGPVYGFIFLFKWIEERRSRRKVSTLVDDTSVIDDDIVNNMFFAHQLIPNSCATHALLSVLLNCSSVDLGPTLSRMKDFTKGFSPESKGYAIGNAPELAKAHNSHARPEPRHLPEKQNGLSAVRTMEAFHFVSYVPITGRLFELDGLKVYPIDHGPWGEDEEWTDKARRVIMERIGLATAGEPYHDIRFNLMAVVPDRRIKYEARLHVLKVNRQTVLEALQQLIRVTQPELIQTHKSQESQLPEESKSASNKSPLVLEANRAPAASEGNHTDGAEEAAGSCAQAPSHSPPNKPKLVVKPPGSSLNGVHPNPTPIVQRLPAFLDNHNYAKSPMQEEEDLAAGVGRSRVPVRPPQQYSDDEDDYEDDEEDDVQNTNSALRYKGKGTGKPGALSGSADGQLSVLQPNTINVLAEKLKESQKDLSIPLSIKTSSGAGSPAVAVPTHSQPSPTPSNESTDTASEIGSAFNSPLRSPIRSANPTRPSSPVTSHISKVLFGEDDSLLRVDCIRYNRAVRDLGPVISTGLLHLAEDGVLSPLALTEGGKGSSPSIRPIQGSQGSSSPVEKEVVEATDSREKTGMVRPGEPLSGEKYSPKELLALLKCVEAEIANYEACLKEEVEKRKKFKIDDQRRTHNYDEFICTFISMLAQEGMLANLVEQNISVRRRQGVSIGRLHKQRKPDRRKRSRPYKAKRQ
# In short: as §1
# [4] = biological target: EIF3F (UniProt O00303)
# EIF3F, sequence (O00303 whole entry): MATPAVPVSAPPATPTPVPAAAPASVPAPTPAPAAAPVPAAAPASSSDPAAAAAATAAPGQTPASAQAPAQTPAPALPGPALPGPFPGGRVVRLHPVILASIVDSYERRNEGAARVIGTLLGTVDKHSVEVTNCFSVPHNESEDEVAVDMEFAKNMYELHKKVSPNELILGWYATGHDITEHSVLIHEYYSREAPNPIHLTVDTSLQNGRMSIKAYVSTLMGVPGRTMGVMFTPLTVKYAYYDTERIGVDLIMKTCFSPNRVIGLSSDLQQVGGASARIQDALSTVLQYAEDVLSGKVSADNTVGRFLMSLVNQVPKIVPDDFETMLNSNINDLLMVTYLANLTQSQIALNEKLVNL
# In short: as §1
# [5] = biological target: EIF3H (UniProt O15372)
# EIF3H, sequence (O15372 whole entry): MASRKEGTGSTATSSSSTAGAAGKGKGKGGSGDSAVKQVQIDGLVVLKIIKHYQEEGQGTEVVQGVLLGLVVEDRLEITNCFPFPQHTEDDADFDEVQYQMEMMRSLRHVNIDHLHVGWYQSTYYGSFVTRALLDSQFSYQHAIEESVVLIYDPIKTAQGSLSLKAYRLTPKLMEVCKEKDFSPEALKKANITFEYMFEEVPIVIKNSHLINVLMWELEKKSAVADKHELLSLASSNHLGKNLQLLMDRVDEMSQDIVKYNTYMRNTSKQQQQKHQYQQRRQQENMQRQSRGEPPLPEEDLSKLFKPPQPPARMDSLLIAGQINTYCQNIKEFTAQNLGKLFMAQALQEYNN
# In short: as §1
# [6] = biological target: T3, FAM105A (UniProt Q9NUU6)
# T3 sequence (whole entry): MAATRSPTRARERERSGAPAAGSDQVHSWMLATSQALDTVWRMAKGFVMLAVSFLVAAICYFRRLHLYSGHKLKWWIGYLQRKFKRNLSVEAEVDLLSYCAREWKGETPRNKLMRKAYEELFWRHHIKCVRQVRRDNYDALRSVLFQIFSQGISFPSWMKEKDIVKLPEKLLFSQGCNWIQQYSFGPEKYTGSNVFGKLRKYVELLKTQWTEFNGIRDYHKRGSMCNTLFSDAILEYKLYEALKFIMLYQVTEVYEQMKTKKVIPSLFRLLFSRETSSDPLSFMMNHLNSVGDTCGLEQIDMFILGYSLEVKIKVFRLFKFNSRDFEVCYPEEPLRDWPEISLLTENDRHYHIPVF
# In short: as §1
# [7] = biological target: OTUB1 (UniProt Q96FW1)
# OTUB1, sequence (Q96FW1 whole entry): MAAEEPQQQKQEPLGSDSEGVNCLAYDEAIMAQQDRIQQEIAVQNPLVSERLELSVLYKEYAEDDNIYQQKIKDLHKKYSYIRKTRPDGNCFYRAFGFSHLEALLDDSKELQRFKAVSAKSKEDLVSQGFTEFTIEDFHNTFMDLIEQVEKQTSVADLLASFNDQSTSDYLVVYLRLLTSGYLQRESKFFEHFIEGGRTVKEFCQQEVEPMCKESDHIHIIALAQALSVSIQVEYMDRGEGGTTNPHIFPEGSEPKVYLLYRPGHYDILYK
# In short: as §1
# [8] = biological target: T4, OTUD4 (UniProt Q01804)
# T4 sequence (whole entry): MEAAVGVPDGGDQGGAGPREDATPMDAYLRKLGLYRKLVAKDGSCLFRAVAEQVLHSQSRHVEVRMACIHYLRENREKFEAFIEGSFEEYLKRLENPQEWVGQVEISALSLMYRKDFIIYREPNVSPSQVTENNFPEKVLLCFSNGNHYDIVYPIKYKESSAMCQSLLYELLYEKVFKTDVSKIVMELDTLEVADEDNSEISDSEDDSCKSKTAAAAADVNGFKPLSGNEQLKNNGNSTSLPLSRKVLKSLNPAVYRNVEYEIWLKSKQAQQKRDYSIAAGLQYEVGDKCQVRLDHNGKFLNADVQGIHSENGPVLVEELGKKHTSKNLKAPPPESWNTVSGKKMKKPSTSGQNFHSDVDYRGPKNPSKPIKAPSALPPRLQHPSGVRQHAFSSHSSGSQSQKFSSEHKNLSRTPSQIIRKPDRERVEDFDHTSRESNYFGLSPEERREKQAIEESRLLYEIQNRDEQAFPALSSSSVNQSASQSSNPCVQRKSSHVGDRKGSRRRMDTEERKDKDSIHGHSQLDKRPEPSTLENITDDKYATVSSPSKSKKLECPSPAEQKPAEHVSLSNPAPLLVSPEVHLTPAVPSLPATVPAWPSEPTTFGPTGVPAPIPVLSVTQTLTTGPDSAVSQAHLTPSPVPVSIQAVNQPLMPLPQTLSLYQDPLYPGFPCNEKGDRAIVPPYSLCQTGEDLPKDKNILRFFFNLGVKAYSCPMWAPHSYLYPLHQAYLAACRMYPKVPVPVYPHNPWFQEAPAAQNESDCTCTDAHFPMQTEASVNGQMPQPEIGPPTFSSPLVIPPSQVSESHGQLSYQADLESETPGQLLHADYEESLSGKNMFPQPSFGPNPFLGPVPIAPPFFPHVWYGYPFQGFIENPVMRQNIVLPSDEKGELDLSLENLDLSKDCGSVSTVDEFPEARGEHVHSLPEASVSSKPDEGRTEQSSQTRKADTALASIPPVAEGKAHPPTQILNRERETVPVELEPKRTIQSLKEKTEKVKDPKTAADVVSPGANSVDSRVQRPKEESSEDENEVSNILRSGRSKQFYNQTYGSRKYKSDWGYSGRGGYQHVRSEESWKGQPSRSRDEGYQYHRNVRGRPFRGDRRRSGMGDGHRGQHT
# In short: as §1
# [9] = biological target: T5, OTUD5 (UniProt Q96G74)
# T5 sequence (whole entry): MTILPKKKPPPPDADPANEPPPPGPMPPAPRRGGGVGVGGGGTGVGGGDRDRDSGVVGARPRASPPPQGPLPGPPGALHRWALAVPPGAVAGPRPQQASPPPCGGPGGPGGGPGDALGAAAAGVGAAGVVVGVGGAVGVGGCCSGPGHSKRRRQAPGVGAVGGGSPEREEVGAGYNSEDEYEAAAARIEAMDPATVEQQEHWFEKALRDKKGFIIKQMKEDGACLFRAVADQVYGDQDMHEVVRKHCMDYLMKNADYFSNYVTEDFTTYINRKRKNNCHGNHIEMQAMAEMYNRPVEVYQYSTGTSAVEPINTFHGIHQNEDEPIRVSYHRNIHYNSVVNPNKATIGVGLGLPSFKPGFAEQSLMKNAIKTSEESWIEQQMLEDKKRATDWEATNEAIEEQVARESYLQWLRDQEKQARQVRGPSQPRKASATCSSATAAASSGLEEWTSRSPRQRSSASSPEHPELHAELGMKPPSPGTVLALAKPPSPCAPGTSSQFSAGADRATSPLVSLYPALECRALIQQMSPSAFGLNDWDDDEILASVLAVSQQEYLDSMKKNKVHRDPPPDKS
# In short: as §1
structure (smiles),measurement,setting,value
Cl.O=C(CCl)NCc1ccnc(Oc2ccccc2F)c1,log2 ratio of Biotin-Ahx-Ub-VS probe labelling,[1],0.177
same,log2 ratio of Biotin-Ahx-Ub-VS probe labelling,[2],-0.51
same,log2 ratio of Biotin-Ahx-Ub-VS probe labelling,[3],-3.99 (active)
same,log2 ratio of Biotin-Ahx-Ub-VS probe labelling,[4],-0.072
same,log2 ratio of Biotin-Ahx-Ub-VS probe labelling,[5],-0.589
same,log2 ratio of Biotin-Ahx-Ub-VS probe labelling,[6],-0.0684
same,log2 ratio of Biotin-Ahx-Ub-VS probe labelling,[7],-0.232
same,log2 ratio of Biotin-Ahx-Ub-VS probe labelling,[8],-0.244
same,log2 ratio of Biotin-Ahx-Ub-VS probe labelling,[9],-0.524
